An excerpt weighted towards active compounds, which were near 10% of everything screened.
KB-3-1 cytotox: qHTS assay for MDR1-selective chemotherapeutics: Primary screen using the parental adenocarcinoma cell KB-3-1. KB-3-1 viability, CellTiter-Glo ATP luminescence, 72 h. Potency, µM (titrated, usually from 46.1 µM), actives largely listed as cytotoxic. 1.4% of 400,000 active; also: nearly all actives have a fitted effect of over 60% in size
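Luminescent ATP read-out (CellTiter-Glo) measures survival of drug-naive KB-3-1 cells after 72 h compound exposure at 37 °C. Titration series was screened from lowest to highest concentration, with DMSO vehicle plates as background controls.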
MCF10A rereplic: A quantitative high throughput screen for small molecules that induce DNA re-replication in MCF 10a normal breast cells | MCF 10A DNA re-replication, Hoechst nuclear intensity, 48 h | Potency, µM (doses to about 46.1 µM), actives largely listed as activators | 2.9% of 350,000 active | AID 624296, 2012; also: nearly all actives have a fitted effect of over 50% in size
KB-V1 cytotox: qHTS assay for MDR1-selective chemotherapeutics: Primary screen using the drug-selected MDR subline cells KB-V1; Potency, µM (titrated, usually from 46.1 µM), usual class: cytotoxic; 3.4% of 400,000 active; AID 1347076, 2019; KB-V1 MDR cells viability, CellTiter-Glo, 72 h; also: nearly all actives have a fitted effect of over 60% in size
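Following 72 h at 37 degrees C with compound, KB-V1 cell viability was read by CellTiter-Glo luminescence, medium being phenol-red-free DMEM plus 10% FBS; concentration-response parameters came from normalized, curve-fitted qHTS data.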
VP16 counter: VP16 counterscreen qHTS for inhibitors of ROR gamma transcriptional activity | Drosophila S2 Gal4-VP16 UAS-luciferase, luminescence, 20 h | 3.5% of 310,000 active | Potency, µM (doses to about 53.6 µM), actives largely listed as inhibitors;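 also: Gal4-VP16 expression switched on by copper sulfate through the metallothionein promoter; nearly all actives have a fitted effect of over 50% in size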
SW480 rereplic: A quantitative high throughput screen for small molecules that induce DNA re-replication in SW480 colon adenocarcinoma cells. SW480 DNA re-replication, Hoechst DNA content imaging, 48 h. Potency, µM (highest dose often 46.1 µM), hits mostly activators. 1.8% of 340,000 active. AID 624297, 2012; also: nearly all actives have a fitted effect of over 55% in size
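Quantitative HTS format with DMSO vehicle controls; 48 hr drug incubation at 37 C, then 40 min Hoechst staining and scanning imager measurement at 405 nm excitation.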
RORgamma inh: qHTS for inhibitors of ROR gamma transcriptional activity; Nuclear receptor ROR-gamma (Mus musculus), P51450; Drosophila S2 Gal4-RORgamma UAS-luciferase reporter, 20 h; Potency, µM (top dose mostly 53.6 µM), usual class: inhibitors; 5.4% of 310,000 active; also: nearly all actives have a fitted effect of over 60% in size
Target sequence (P51450 whole entry, looked up, the tested form may be a part): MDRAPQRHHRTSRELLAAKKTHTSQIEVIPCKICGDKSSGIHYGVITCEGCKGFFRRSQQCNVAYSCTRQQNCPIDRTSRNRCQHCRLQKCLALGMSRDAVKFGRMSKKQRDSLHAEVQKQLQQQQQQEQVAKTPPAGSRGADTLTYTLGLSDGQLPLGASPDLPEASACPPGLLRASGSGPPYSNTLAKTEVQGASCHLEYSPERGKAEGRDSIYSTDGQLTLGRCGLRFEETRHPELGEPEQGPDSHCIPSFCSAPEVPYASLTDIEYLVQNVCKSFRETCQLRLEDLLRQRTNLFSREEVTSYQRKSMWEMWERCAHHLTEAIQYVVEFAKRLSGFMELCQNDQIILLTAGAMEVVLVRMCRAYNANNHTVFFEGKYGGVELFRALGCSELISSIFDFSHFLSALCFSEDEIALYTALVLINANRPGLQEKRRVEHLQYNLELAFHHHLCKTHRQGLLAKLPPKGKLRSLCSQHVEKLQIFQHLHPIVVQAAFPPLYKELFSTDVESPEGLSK
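Luciferase reporter read in Schneider cells carrying Gal4-RORγ (mouse) and UAS-Photinus luciferase; cells given compound 1 h before 700 uM copper sulfate induction, then incubated 20 h at ambient temperature.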
Of the large screens only hits and unclear results are named; the others gave an inactive call; ! = not active in a repeat. Calls follow the shape of the dose curve; as a rule, active = well fitted curve in the direction sought with a large enough effect; inconclusive = small, poorly fitted or top-dose-only effect, or another doubt; inactive = no such curve, though single readings can be large; an effect the other way counts as inactive or inconclusive.

COc1ccc(CCNC(=S)NC(=O)c2cccc(Cl)c2)cc1OC	MCF10A rereplic inconclusive, VP16 counter inconclusive, SW480 rereplic inconclusive, RORgamma inh 11µM
Cc1nc2ccccc2c(=O)n1NC(=O)c1c(O)c2ccccc2n(C)c1=O	none (no result: KB-3-1 cytotox, MCF10A rereplic, KB-V1 cytotox, SW480 rereplic)
Cc1ccc(OCCSc2nc3ccccc3n2CC(=O)N2CCCCC2)c(C)c1	KB-3-1 cytotox inconclusive, KB-V1 cytotox 12µM (no result: MCF10A rereplic, VP16 counter, SW480 rereplic, RORgamma inh)
CC(O/N=C/c1ccccc1OC(F)F)C(=O)Nc1cccc(S(=O)(=O)N2CCOCC2)c1 (centres undefined)	KB-V1 cytotox 13µM
N#Cc1c(N)nc2c(c1-c1ccccc1)CCC2	KB-3-1 cytotox inconclusive, MCF10A rereplic inconclusive, KB-V1 cytotox 10µM, SW480 rereplic inconclusive
Cc1cccc(N2C(=O)C(CC(=O)Nc3ccccc3)N(C3CCCCC3)C2=O)c1 (centres undefined)	none (no result: MCF10A rereplic, VP16 counter, SW480 rereplic, RORgamma inh)
CC(=O)N1N=C(c2ccc(C)cc2)CC1c1cn(-c2ccccc2)nc1-c1cccs1 (centres undefined)	none (no result: MCF10A rereplic, VP16 counter, SW480 rereplic, RORgamma inh)
CC1CCCC/C1=N/Nc1ccc([N+](=O)[O-])cc1[N+](=O)[O-] (centres undefined)	none
O=C(NCc1ccc(F)cc1)C(=O)NCC(c1ccco1)S(=O)(=O)c1cccs1 (centres undefined)	none (no result: MCF10A rereplic, VP16 counter, SW480 rereplic, RORgamma inh)
CC(=O)Nc1nonc1-c1nnc(SCc2cccc(Br)c2)n1C	none (no result: MCF10A rereplic, VP16 counter, SW480 rereplic, RORgamma inh)
Cc1cc(-c2nnc3n2N=C(c2ccc(-c4ccccc4)cc2)CS3)n[nH]1	KB-3-1 cytotox inconclusive, MCF10A rereplic inconclusive, VP16 counter inconclusive
c1ccc2c(c1)sc[n+]2CCC1CCCCC1	none (no result: MCF10A rereplic, VP16 counter, SW480 rereplic, RORgamma inh)
CCC(C)C1NC(=S)N(Cc2ccccc2)C1=O (centres undefined)	VP16 counter inconclusive, RORgamma inh 10µM
CCOC(=O)N1CCC(Nc2nc3ccccc3n3nnnc23)CC1	MCF10A rereplic inconclusive, KB-V1 cytotox 2.3µM
Clc1cccc(-c2nnc(SCc3nc4ccccc4[nH]3)n2Cc2ccco2)c1	MCF10A rereplic inconclusive, KB-V1 cytotox inconclusive
O=c1c(-c2ccccc2)nc2cnc(N3CCOCC3)nc2n1Cc1cccs1	none (no result: KB-3-1 cytotox, MCF10A rereplic, KB-V1 cytotox, SW480 rereplic)
Cc1cc(C(=O)CCl)c(C)n1CCc1ccc(Cl)cc1	KB-3-1 cytotox inconclusive, MCF10A rereplic 16.4µM, KB-V1 cytotox inconclusive, VP16 counter inconclusive, SW480 rereplic 5.17µM, RORgamma inh 12.6µM
CCc1ccc(C2=NN(S(C)(=O)=O)C(c3cccs3)C2)cc1 (centres undefined)	KB-3-1 cytotox inconclusive, KB-V1 cytotox 15µM
O=C(CN1CCOCC1)Nc1ncc(Cc2cccc(Cl)c2)s1	MCF10A rereplic inconclusive, SW480 rereplic 8.2µM
CCC(=O)Nc1ccc(NC(=S)NC(=O)/C=C/c2ccccc2)cc1	VP16 counter inconclusive, RORgamma inh 13µM
CCCCC1(CO)C(=O)N(c2ccccc2)N(c2ccccc2)C1=O	none
O=C(c1cccs1)N1CCc2c([nH]c3ccccc23)C1c1ccc(Cl)cc1 (centres undefined)	KB-3-1 cytotox 12µM, MCF10A rereplic inconclusive, KB-V1 cytotox 12µM, SW480 rereplic inconclusive
CCN(CC)C(=O)COc1c(-c2ccco2)oc2ccccc2c1=O	MCF10A rereplic inconclusive
O=C1CNCc2[nH]c3ccccc3c2N1c1ccccc1	MCF10A rereplic inconclusive, KB-V1 cytotox 23.1µM (no result: VP16 counter)
O=C(COC(=O)c1ccc2c(c1[N+](=O)[O-])C(=O)c1ccccc1C2=O)NC1CC1	KB-3-1 cytotox inconclusive, MCF10A rereplic inconclusive, VP16 counter 18µM, SW480 rereplic inconclusive, RORgamma inh inconclusive
COCCNC(=O)/C(C#N)=C/c1c(N2CCN(c3cccc(Cl)c3)CC2)nc2c(C)cccn2c1=O	SW480 rereplic inconclusive
S=C(NCc1ccc2[nH]c3c(c2c1)CCCC3)Nc1ccccc1	MCF10A rereplic 21µM, VP16 counter 10µM, SW480 rereplic inconclusive, RORgamma inh 1.8µM
CCCC(c1c(C)n(C)n(-c2ccccc2)c1=O)c1c(C)n(C)n(-c2ccccc2)c1=O	KB-3-1 cytotox 21µM, KB-V1 cytotox inconclusive
COc1ccc(/C=C/C(=O)NC(=S)NCCc2ccc(OC)c(OC)c2)cc1	MCF10A rereplic inconclusive, KB-V1 cytotox inconclusive, VP16 counter inconclusive, SW480 rereplic 10µM, RORgamma inh 2.8µM
Cc1ccc(NC(=O)C(C)c2cccc(C(=O)c3ccccc3)c2)cc1O (centres undefined)	KB-3-1 cytotox inconclusive, MCF10A rereplic inconclusive, KB-V1 cytotox 6.5µM, VP16 counter inconclusive
Cc1ccc(C)c(SCC(=O)NNC(=O)c2csc(N3CCOCC3)n2)c1	VP16 counter inconclusive, RORgamma inh 8.9µM
Cc1ccccc1C(=O)/C=C1/c2ccccc2CC(C)(C)N1C	MCF10A rereplic inconclusive
CCOC(=O)NN=C1c2ccccc2-c2ccccc21	KB-V1 cytotox inconclusive
CCNC(=S)N(CCc1c(C)[nH]c2ccc(C)cc12)Cc1cccs1	MCF10A rereplic inconclusive, KB-V1 cytotox inconclusive, VP16 counter inconclusive, RORgamma inh 7.1µM
COc1ccc(C2=Nn3c(nnc3-c3ccccc3OC)SC2)cc1OCC1CC1	KB-3-1 cytotox inconclusive, MCF10A rereplic inconclusive, SW480 rereplic 2.3µM (no result: VP16 counter, RORgamma inh)
COC(=O)C1=C(C)Nc2nnnn2C1c1ccccc1Cl (centres undefined)	none
CCOC(=O)CCCc1ccc(/C(C)=N/NC(=S)NC)cc1	VP16 counter inconclusive, RORgamma inh inconclusive
CC(=O)Nc1sc(/C(C#N)=C/c2ccc(Cl)c(Cl)c2)nc1-c1ccc(C)cc1	MCF10A rereplic 1.8µM, SW480 rereplic inconclusive
CCCCc1ccc(NC(=O)CC(C)=O)cc1	none
COc1ccc(OCCN2CCC(C(=O)NC(c3ccc(Cl)cc3)c3cnccn3)CC2)cc1 (centres undefined)	none (no result: MCF10A rereplic, VP16 counter, SW480 rereplic, RORgamma inh)
COc1ccc(Cl)cc1NC(=O)CSC1=Nc2ccccc2C2=NC(CC(=O)NCc3ccc4c(c3)OCO4)C(=O)N12 (centres undefined)	none (no result: MCF10A rereplic, VP16 counter, SW480 rereplic, RORgamma inh)
COc1cccc(/C=N/NC(=O)CCc2c(C)n[nH]c2C)c1O	VP16 counter 3.2µM, SW480 rereplic inconclusive, RORgamma inh 1.4µM
